Measurements from PubChem BioAssay (EPA / NIEHS).
Results filed as inconclusive are left out. Activity calls are given as the source filed them. Rule for the calls: active = hit-call score of the fitted dose curve at least 0.9, where 1 is the maximum; inconclusive = response in the unintended direction; inactive = score below 0.9.

Each molecule was assayed against Retinoic acid receptor RXR-alpha (Homo sapiens) (UniProt P19793) (assay: ATG_RXRa_TRANS: Attagene TRANS-FACTORIAL HepG2 Assay for human Retinoid X Receptor alpha (RXRa) (AID 2283012)).
Chain of Retinoic acid receptor RXR-alpha (Homo sapiens) (P19793 whole entry, looked up): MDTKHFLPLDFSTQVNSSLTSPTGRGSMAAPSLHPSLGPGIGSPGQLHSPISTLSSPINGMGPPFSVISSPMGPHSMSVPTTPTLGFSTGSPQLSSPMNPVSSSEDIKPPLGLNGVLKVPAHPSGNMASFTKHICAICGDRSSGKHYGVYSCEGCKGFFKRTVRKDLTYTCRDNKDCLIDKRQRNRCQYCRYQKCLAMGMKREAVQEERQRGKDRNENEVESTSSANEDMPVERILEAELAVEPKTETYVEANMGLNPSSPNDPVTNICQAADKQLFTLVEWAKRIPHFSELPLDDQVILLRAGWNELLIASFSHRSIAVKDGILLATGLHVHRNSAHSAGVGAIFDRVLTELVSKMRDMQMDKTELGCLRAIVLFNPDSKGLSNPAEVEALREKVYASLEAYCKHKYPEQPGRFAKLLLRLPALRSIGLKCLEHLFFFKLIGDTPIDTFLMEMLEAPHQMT
Experimental: ATG_TRANS is a cell-based, multiplexed-readout assay that uses HepG2, a human liver cell line, with measurements taken at 24 hours after chemical dosing in a 24-well plate.ATG_RXRa_TRANS is one of 30 assay component(s) measured or calculated from the ATG_TRANS assay. It is designed to make measurements of mRNA induction, a form of inducible reporter, as detected with fluorescence intensity signals by Reverse transcription polymerase chain reaction (RT-PCR) and Capillary electrophoresis technology.Data from the assay component ATG_RXRa_TRANS was analyzed into 1 assay endpoint. This assay endpoint, ATG_RXRa_TRANS, was analyzed in the positive analysis fitting direction relative to DMSO as the negative control and baseline of activity. Using a type of inducible reporter, measures of mRNA for gain-of-signal activity can be used to understand the reporter gene at the transcription factor-level as they relate to the gene RXRA. Furthermore, this assay endpoint can be referred to as a primary readout, because this assay has produced multiple assay endpoints where this one serves a reporter gene function. To generalize the intended target to other relatable targets, this assay endpoint is annotated to the nuclear receptor intended target family, where the subfamily is non-steroidal.
Human liver HepG2 cells are transiently transfected with multiple reporter transcription units (MRTUs) in 6-well plates using FuGene 6 reagent (Roche; 3 ml FuGene/1 mg DNA). The MRTU constructs are regulated by a cis-regulating element (promoter). […] A major difference between the CIS and TRANS system is that in CIS activities of endogenous TFs are measured, whereas the TRANS assay evaluates changes in activities of exogenous, chimeric NR-Gal4 proteins. […] At the end of 24 hour incubation, total RNA was isolated using TriZol reagent (Invitrogen). The isolated RNA is then reverse-transcribed using oligo(dT) primer and Mo-MLV reverse transcriptase (Invitrogen) with DNAse I (Ambion) treatment for 30 min. The one-tenth of the produced cDNA was amplified by PCR using Taq DNA polymerase (Invitrogen) and two reporter sequence-specific primers. The PCR products were fluorescently labeled by primer extension with 6-arboxyfluorescein (6-FAM) 5'-labeled reporter sequence-specific primer (2 min at 95 C, 20 s at 68 C and 10 min at 72 C) and these products were digested with 5U of HpaI (New England Biolabs) for 2h at 37 C. The fragments were purified using Qiaquick PCR columns (Qiagen), analyzed on an ABI 3130xL genetic analyzer (Applied Biosystems) with peak positions identified by using a set of X-rhodamine (ROX)-labeled MapMarker1000 molecular weight standards (BioVentures). The raw capillary electrophoresis data was processed using Attagraph software (Attagene).

outcome, inactive:
CC/C=C\C/C=C\C/C=C\CCCCCCCC(=O)O, OCCCS, Nc1ccc(Cl)cc1Cl, CC(=O)c1ccc[nH]1, C/C=C\C/C=C/CCCCCCCCOC(C)=O, COc1ccc([C@@H]2CC(=O)c3c(O)cc(O[C@@H]4O[C@H](CO[C@@H]5O[C@@H](C)[C@H](O)[C@@H](O)[C@H]5O)[C@@H](O)[C@H](O)[C@H]4O)cc3O2)cc1OC, CCCCCCCCCCc1ccccc1, O=C1CCCCCN1SSN1CCCCCC1=O, O=C1CCCCCCCCCCCCCCCO1, COC(F)(F)C(F)(C(F)(F)F)C(F)(F)F, O=C1CCC(=O)N1Cl, CC(=O)Nc1nnc(S(N)(=O)=O)s1, C=C[C@](C)(O)CC[C@@H]1[C@@]2(C)CCCC(C)(C)[C@@H]2CC[C@@]1(C)O, Cc1ccc(N)c([N+](=O)[O-])c1, CCCOC(=O)CCCCC(=O)OCCC, N#CCc1ccc(Cl)cc1Cl, O=C(C(Cl)Cl)N1CCOC12CCCCC2, Cc1ccc(C(C)(C)C)cc1, Cc1cnc(NC(=O)C2=C(O)c3ccccc3S(=O)(=O)N2C)s1, Nc1ncn([C@@H]2O[C@H](CO)[C@@H](O)[C@H]2O)c(=O)n1, O=[N+]([O-])c1ccc(CO)cc1, CC(C)(Oc1ccc(C2CC2(Cl)Cl)cc1)C(=O)O (stereo not given), C=C1[C@H]2CC[C@@H]3[C@H]2C(C)(C)CCC[C@]13C, COc1ccc(-c2coc3cc(O)ccc3c2=O)cc1, Cc1cccc(N)n1, CCOC(=O)NNc1nncc2ccccc12, COc1ccc(C(Cl)=C(c2ccc(OC)cc2)c2ccc(OC)cc2)cc1, CCCCC(CC)COCC1CO1 (stereo not given), O=C(O)CCCCCCCCCC(=O)O, CC(C)(C)c1ccc(OC(=O)c2ccccc2O)cc1, CC1=Nc2ccc3ccccc3c2C1(C)C, C=C[Si](C)(C)O[Si](C)(C)C=C, O=c1n(CCO)c(=O)n(CCO)c(=O)n1CCO, O=S(=O)(O)c1ccc2cc(O)c(S(=O)(=O)O)cc2c1, CCC(CC)C(=O)O, COC(=O)c1ccc2cc(C(=O)OC)ccc2c1, c1ccc(CCCc2ccncc2)cc1, O=C(c1ccc(O)cc1)c1ccc(O)cc1O

AC50, active:
CC(C)c1ccc2c(c1)CC[C@H]1[C@](C)(CN)CCC[C@]21C 6.76 µM, C=C(C)C(=O)OCCOc1ccccc1 26.5 µM
